In the library only some 3.6% were active in any assay of this set; here they are far more common.
Pf apPOL inh – Pf-apPOL DNA polymerase inhibition; Recombinant Pf-apPOL, molecular beacon fluorescence, 1.5 h; inhibition, % at 10 µM; 210,000 compounds, 0.25% hits; AID 1794808
mHTT-CaM PPI inh – disrupts binding of mutant huntingtin to calmodulin; AlphaScreen His-mHTT/GST-CaM binding, luminescence; inhibition, % at 15 µM; AID 1671202; 190,000 compounds, 3.6% hits; P42858;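 further: 0% = both proteins with DMSO and 100% = one protein alone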
* = called active by the depositor. No stated cut-off is given here; in the data, active means inhibition above about 50%; inactive means the rest.

CCN(CC)CCC(c1ccc2c(c1)OCO2)c1c(OC)cc(OC)c2c(C)cc(=O)oc12 (stereo not drawn) was read as Pf apPOL inh -14.3 and mHTT-CaM PPI inh 29.9.
For Cc1ccc(CN2CCC3(CC2)N=C(c2ccc(Br)cc2)C(=O)N3)cc1 the results were Pf apPOL inh -3.0 and mHTT-CaM PPI inh 10.8.
COc1ccccc1/C=C/C=c1\sc2nc(=O)c(Cc3ccccc3)nn2c1=O was read as Pf apPOL inh -5.1 and mHTT-CaM PPI inh 51.0*.
`CCC(=O)Nc1ccc(Br)c2cccnc12` gave Pf apPOL inh 1.0 and mHTT-CaM PPI inh -5.3.
COC(=O)C1=C(N)Oc2c(oc(CO)cc2=O)C1c1ccc(Cl)cc1 (stereo not drawn) was read as Pf apPOL inh -2.4 and mHTT-CaM PPI inh 2.0.
Screening O=[N+]([O-])c1ccc(N=Cc2nc(-c3ccc(Br)cc3)oc2O)cc1 returned Pf apPOL inh -2.1 and mHTT-CaM PPI inh 3.0.
For Cn1cnnc1SCCNC(=O)c1cc(-c2cccs2)[nH]n1 the results were Pf apPOL inh -7.0 and mHTT-CaM PPI inh -12.2.
Screening CC1=Nc2c([nH]c3ccccc23)-c2cc(C)ccc2N1 returned Pf apPOL inh 1.5 and mHTT-CaM PPI inh 70.2*.
Screening Cc1c(F)cccc1N1CCC(C(=O)NCc2ccc(F)cc2)C1=O (stereo not drawn) returned Pf apPOL inh -7.8 and mHTT-CaM PPI inh -5.0.
`CCOC(=O)C(C#N)=Cc1cccnc1` gave Pf apPOL inh 1.9.
Screening O=C(Nc1ccccc1[N+](=O)[O-])c1ccc(Cl)c(S(=O)(=O)NC2CCCC2)c1 returned Pf apPOL inh -6.6 and mHTT-CaM PPI inh 28.3.
For COc1ccc(NC(=O)c2ccc(-c3cccc(Cl)c3)o2)cc1OC the results were Pf apPOL inh -5.4 and mHTT-CaM PPI inh 26.9.
`Cc1[nH]nc2c1C(c1ccco1)CC(c1ccco1)=C2` (stereo not drawn) gave mHTT-CaM PPI inh 64.5*.
For CC1=C(C(=O)Nc2ccc(C)cn2)C(c2ccc(C)cc2)C2=C(CCCC2=O)N1 (stereo not drawn) the results were Pf apPOL inh -0.2 and mHTT-CaM PPI inh 9.0.
O=C1c2ccccc2C(=O)c2c1oc1c3c(ccc21)OCN(CCC1=CCCCC1)C3 was read as Pf apPOL inh -0.9 and mHTT-CaM PPI inh 79.0*.
CCCOc1ccc(NC(=O)c2ccc([N+](=O)[O-])cc2)cc1 was read as Pf apPOL inh -1.3 and mHTT-CaM PPI inh -4.7.
Screening O=C(O)CN1C(=O)C(=O)c2ccccc21 returned Pf apPOL inh 1.8 and mHTT-CaM PPI inh 3.0.
`CN(C)c1ccc(CNc2c3c(nc4ncnn24)CCCC3)cc1` gave Pf apPOL inh -3.5 and mHTT-CaM PPI inh 37.0.
Cc1ccc(N2NC(=O)/C(=C\c3cccc(Br)c3)C2=O)cc1 was read as Pf apPOL inh -0.6 and mHTT-CaM PPI inh 71.0*.
CC(C)CC1C(=O)N(Cc2cn(CCC3OCCCO3)nn2)CCS(=O)(=O)N1Cc1ccc(-c2ccc(Cl)nc2)cc1 (stereo not drawn) was read as Pf apPOL inh -22.9 and mHTT-CaM PPI inh 29.3.
`Cc1cccc(-c2nnc(C)c(N3CCc4ccccc4C3)n2)c1` gave Pf apPOL inh -1.3 and mHTT-CaM PPI inh 99.9*.
COc1cc(NC(=O)c2ccccc2)c(OC)cc1NC(=O)COc1ccccc1 was read as Pf apPOL inh -2.5 and mHTT-CaM PPI inh 58.6*.
For CCOc1cc(/C=C2\Sc3ccccc3C2=O)cc(I)c1O the results were Pf apPOL inh -5.5 and mHTT-CaM PPI inh 71.0*.
For CC1C(C#N)=C(N)SC(N)=C1C#N the results were Pf apPOL inh -3.1 and mHTT-CaM PPI inh 98.5*.
Screening O=C1[C@H](Cc2ccccc2)NCCCC[C@H](c2ccco2)N1Cc1ccccc1 returned Pf apPOL inh 1.9 and mHTT-CaM PPI inh 92.6*.
Screening Cc1cnc(C(=O)N2CCCC(C(=O)NCc3ccc(F)cc3)C2)cn1 (stereo not drawn) returned Pf apPOL inh -4.4 and mHTT-CaM PPI inh -2.8.
Screening Cn1cc(CCN2CCC(C(=O)N3CCCCCC3)CC2)c2cccnc21 returned Pf apPOL inh -1.2 and mHTT-CaM PPI inh 2.5.
Screening Cc1ccccc1C(=O)Nc1ccc(N2CCCC2)cc1 returned Pf apPOL inh -33.7 and mHTT-CaM PPI inh 33.5.
Screening O=C1c2ccccc2C(=O)c2c1oc1c3c(ccc21)OCN(CC1CCCO1)C3 (stereo not drawn) returned Pf apPOL inh 9.6 and mHTT-CaM PPI inh 39.8.
`COc1ccc(N2COc3ccc4c(c3C2)OC(=Cc2ccc(OC)c(OC)c2OC)C4=O)cc1` gave Pf apPOL inh -8.8 and mHTT-CaM PPI inh 81.1*.
`Cc1ccc(NC(=O)CSc2nnc(-c3ccco3)c(-c3ccco3)n2)cc1C` gave Pf apPOL inh 7.5 and mHTT-CaM PPI inh 93.0*.
COCCN1CCC(N2CCCN(C(=O)c3ccccc3C)CC2)C1=O (stereo not drawn) was read as Pf apPOL inh 9.1 and mHTT-CaM PPI inh -5.4.
